Assay results: PubChem BioAssay (EPA / NIEHS)
Results filed as inconclusive are left out. The source made the active and inactive calls. How the source made its calls: active means hit-call score of the fitted dose curve at least 0.9, where 1 is the maximum; inconclusive means response in the unintended direction; inactive means score below 0.9.

What was measured:
[1] = target: Cellular tumor antigen p53 (Homo sapiens) (UniProt P04637); assay: TOX21_p53_BLA_p2_ratio: Tox21 HCT-116 p53 Agonism Beta-lactamase Assay, Ratio, Phase 2 (AID 2283592)
In short: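 An inducible beta-lactamase reporter in HCT116 cells signals p53 pathway activation. After 16 h chemical exposure at 37C, cells load CCF4-AM substrate for 2 h at room temperature; activity is the cleaved/uncleaved emission ratio relative to DMSO.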

[2] = TOX21_p53_BLA_p3_viability: Viability Assessment in the Tox21 HCT-116 p53 Agonism Beta-lactamase Assay, Phase 3 (AID 2283593);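 further: cells exposed to compound for 16 h before reading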
In short: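 Cellular ATP was quantified by CellTiter-Glo luminescence, read after 30 min at room temperature. Beforehand, HCT116 cells (4000/well) received compound 5 h post-seeding, 217-fold diluted from DMSO, then incubated 16 h at 37C.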

[3] = target: Cellular tumor antigen p53 (Homo sapiens) (UniProt P04637); assay: TOX21_p53_BLA_p3_ratio: Tox21 HCT-116 p53 Agonism Beta-lactamase Assay, Ratio, Phase 3 (AID 2283596)
In short: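 HCT116 p53-bla cells (4000/well) given compound in DMSO (217-fold dilution) after 5 h, incubated 16 h at 37C. CCF4-AM substrate 2 h at room temperature; 460/530 nm emission ratio, gain fitted against DMSO.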

[4] = target: Cellular tumor antigen p53 (Homo sapiens) (UniProt P04637); assay: TOX21_p53_BLA_p5_ratio: Tox21 HCT-116 p53 Agonism Beta-lactamase Assay, Ratio, Phase 5 (AID 2283599)
In short: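 Beta-lactamase reporter ratio (blue 460 nm over green 530 nm, 405 nm excitation) after 2 h CCF4-AM loading, in HCT-116 cells exposed 16 h at 37 C to compounds pinned at 217-fold dilution. Increases relative to DMSO baseline scored.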

[5] = target: Cellular tumor antigen p53 (Homo sapiens) (UniProt P04637); assay: TOX21_p53_BLA_p4_ratio: Tox21 HCT-116 p53 Agonism Beta-lactamase Assay, Ratio, Phase 4 (AID 2283601)
In short: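 Signal is the blue/green (460nm/530nm) ratio of cleaved versus uncleaved CCF4-AM substrate, read after 2 h substrate loading. Cells were HCT116 carrying the p53-responsive beta-lactamase reporter, dosed 16 h at 37C, 5% CO2; CellTiter-Glo measured in parallel.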

[6] = TOX21_p53_BLA_p4_viability: Viability Assessment in the Tox21 HCT-116 p53 Agonism Beta-lactamase Assay, Phase 4 (AID 2283597);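 further: hits lower the luminescence signal meaning cytotoxicity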
In short: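 Compound exposure of HCT116 cells lasts 16 h at 37C, 5% CO2, with DMSO stocks diluted 217-fold. Cellular ATP is then quantified by CellTiter-Glo luminescence after 30 min at room temperature.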

[7] = TOX21_p53_BLA_p5_viability: Viability Assessment in the Tox21 HCT-116 p53 Agonism Beta-lactamase Assay, Phase 5 (AID 2283600)
In short: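 Counter-readout for cytotoxicity: ATP-dependent luminescence from CellTiter-Glo, read in the beta-lactamase wells after 30 min at RT, following a 16 h compound exposure at 37C.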

Measured: AC50

Chain of Cellular tumor antigen p53 (Homo sapiens) (P04637 whole entry, looked up): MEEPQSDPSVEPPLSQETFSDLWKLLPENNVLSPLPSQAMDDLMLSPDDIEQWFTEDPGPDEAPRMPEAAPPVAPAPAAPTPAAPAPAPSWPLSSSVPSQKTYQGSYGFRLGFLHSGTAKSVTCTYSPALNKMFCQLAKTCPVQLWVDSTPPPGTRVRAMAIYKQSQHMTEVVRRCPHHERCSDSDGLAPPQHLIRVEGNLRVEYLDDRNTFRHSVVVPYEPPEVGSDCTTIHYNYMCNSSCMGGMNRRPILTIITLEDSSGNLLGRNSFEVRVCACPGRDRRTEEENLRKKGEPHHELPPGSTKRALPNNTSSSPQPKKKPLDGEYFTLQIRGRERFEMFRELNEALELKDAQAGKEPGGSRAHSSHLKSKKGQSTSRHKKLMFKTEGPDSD

Nc1nc(N)nc(N)n1
not listed: [6] | [7]
inactive: all other assays above

C#CC(C)(O)CC (stereo not drawn)
not listed: [3]
inactive: all other assays above

Cc1ccc(Cl)c(O)c1
not listed: [4] | [6]
inactive: all other assays above

Brc1c(Br)c(Br)c(Br)c(Br)c1Br
inactive: [1] | [2] | [6] | [4]

O=C(C[C@@H]1NCCC[C@H]1O)Cn1cnc2cc(Br)c(Cl)cc2c1=O
not listed: [3] | [4]
inactive: all other assays above

CCOC(=O)C(Cl)C(C)=O (stereo not drawn)
not listed: [6]
inactive: all other assays above

CCCCN(N=O)C(=N)N[N+](=O)[O-]
active: [1] 57 µM | [3] 56.4 µM | [4] 55.2 µM | [5] 40.7 µM
inactive: [2] | [7]

Cn1cc(C2=C(c3cn(C4CCN(Cc5ccccn5)CC4)c4ccccc34)C(=O)NC2=O)c2ccccc21
inactive: [1] | [2] | [4] | [5]
active: [3] 12 µM

Cc1ncc2n1-c1ccc(Cl)cc1C(c1ccccc1F)=NC2
not listed: [3] | [7]
inactive: all other assays above

C=C[C@H]1CN2CC[C@H]1C[C@H]2[C@H](OC(=O)OCC)c1ccnc2ccc(OC)cc12
not listed: [3]
inactive: all other assays above

COC1=CC(=O)O[C@@H](/C=C/c2ccccc2)C1
not listed: [3] | [4]
inactive: all other assays above

CCCCc1ccc(C(=O)O)nc1
inactive: [1] | [2] | [6] | [7]

COc1ccc2c(c1OC)C(=O)O[C@H]2[C@@H]1c2cc3c(cc2CCN1C)OCO3
not listed: [6]
inactive: all other assays above

C[N+]1(C)[C@@H]2CC[C@H]1CC(OC(=O)c1c[nH]c3ccccc13)C2 (stereo partly drawn)
not listed: [3]
inactive: all other assays above

Cn1cc[n+](C)c1 (tested in a mixture with another compound)
inactive: [1] | [2] | [6] | [7]

O=C(O)CCCO
not listed: [6] | [7]
inactive: all other assays above
